Reference: PubChem BioAssay AID1159580 (chemical genetic matrix, 2015)
Several values for one entry are separate records, joined by “and”; a condition that tells them apart may be missing. Identical values can stand only once. Among all 5,500 compounds or so, about 2,000 (36%) were called active. About 18% were inconclusive and are not listed. Cut-off read from the data, not from the text of the source: active = normalized growth mostly below about 0.91 (no sharp cut-off); inconclusive = no clear call, values can overlap the other calls; inactive = mostly above about 0.92. This is one part of the list.

Experiment: chemical genetic growth profiling, strain panel (AID 1159580);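 note: tested at 20 µM; growth read once vehicle control cultures reached saturation at 30 °C; 1 = growth at the plate median or of vehicle wells; lower values mean less growth of the strain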
Conditions: S. cerevisiae deletion strains, growth OD

Measured: normalized growth

CC(=O)OCC(CCn1cnc2cnc(N)nc21)COC(C)=O
inactive: locus YAL013W, strain DEP1, active compounds read low 0.988 | locus YAL021C, strain ccr4, active compounds read low 1.01 | locus YAL026C, strain drs2, active compounds read low 1 | locus YAL030W, strain snc1, active compounds read low 0.982 | locus YBL061C, strain skt5, active compounds read low 0.989 | locus YBR009C, strain hhf1, active compounds read low 1 | locus YBR021W, strain FUR4, active compounds read low 1.01 | locus YBR023C, strain chs3, active compounds read low 0.998 | locus YBR171W, strain sec66, active compounds read low 0.982 | locus YBR229C, strain ROT2, active compounds read low 0.989 | locus YBR231C, strain swc5, active compounds read low 0.971 | locus YBR279W, strain paf1, active compounds read low 0.986 | locus YCL011C, strain gbp2, active compounds read low 0.994 | locus YCL016C, strain dcc1, active compounds read low 0.998 | locus YCL029C, strain bik1, active compounds read low 0.965 | locus YCL061C, strain MRC1, active compounds read low 0.991 | locus YCL069W, strain vba3, active compounds read low 0.988 | locus YCR088W, strain abp1, active compounds read low 0.988 | locus YDL005C, strain med2, active compounds read low 0.991 | locus YDL035C, strain GPR1, active compounds read low 0.994 | locus YDL040C, strain nat1, active compounds read low 0.993 | locus YDL074C, strain BRE1, active compounds read low 1.01 | locus YDL101C, strain DUN1, active compounds read low 0.985 | locus YDL134C, strain PPH21, active compounds read low 0.997 | locus YDL185W, strain tfp1, active compounds read low 0.967 | locus YDL192W, strain arf1, active compounds read low 0.971 | locus YDR001C, strain nth1, active compounds read low 0.988 | locus YDR069C, strain doa4, active compounds read low 0.972 | locus YDR101C, strain arx1, active compounds read low 0.983 | locus YDR137W, strain rgp1, active compounds read low 1.01 | locus YDR150W, strain NUM1, active compounds read low 0.993 | locus YDR159W, strain sac3, active compounds read low 1.01 | locus YDR162C, strain NBP2, active compounds read low 0.996 | locus YDR195W, strain ref2 0.941 | locus YDR297W, strain sur2, active compounds read low 0.987 | locus YDR318W, strain mcm21, active compounds read low 0.979 | locus YDR334W, strain swr1, active compounds read low 1 | locus YDR335W, strain msn5, active compounds read low 0.99 | locus YDR388W, active compounds read low 0.969 | locus YDR392W, strain spt3, active compounds read low 0.995 | locus YDR502C, strain sam2, active compounds read low 0.993 | locus YEL003W, strain gim4, active compounds read low 0.984 | locus YEL037C, strain rad23, active compounds read low 1 | locus YEL061C, strain CIN8 (second series), active compounds read low 0.988 | locus YEL061C, strain CIN8, active compounds read low 0.992 | locus YER015W, strain faa2, active compounds read low 1 | locus YER016W, strain bim1, active compounds read low 0.987 | locus YER110C, active compounds read low 0.974 | locus YER111C, strain swi4, active compounds read low 0.972 | locus YER155C, strain BEM2 (second series), active compounds read low 0.959 | locus YER155C, strain BEM2, active compounds read low 0.993 | locus YER167W, strain BCK2, active compounds read low 0.989 | locus YFR010W, strain ubp6, active compounds read low 0.98 | locus YGL078C, strain dbp3, active compounds read low 0.967 | locus YGL086W, strain mad1, active compounds read low 0.984 | locus YGL167C, strain pmr1, active compounds read low 0.987 | locus YGL173C, strain kem1, active compounds read low 1 | locus YGL227W, strain vid30, active compounds read low 0.979 | locus YGL240W, strain doc1, active compounds read low 0.966 | locus YGL248W, strain PDE1, active compounds read low 0.987 | locus YGL253W, strain hxk2, active compounds read low 0.996 | locus YGR078C, strain PAC10, active compounds read low 1.01 | locus YGR135W, strain pre9, active compounds read low 0.974 | locus YGR229C, strain SMI1, active compounds read low 1.01 | locus YGR252W, strain gcn5, active compounds read low 1.08 | locus YHR013C, strain ard1, active compounds read low 1 | locus YHR027C, strain rpn1, active compounds read low 0.989 | locus YHR030C, strain SLT2, active compounds read low 0.984 and 0.946 | locus YHR079C, strain IRE1 (second series), active compounds read low 0.961 | locus YHR079C, strain IRE1, active compounds read low 0.957 | locus YHR094C, strain hxt1, active compounds read low 0.973 | locus YHR129C, strain ARP1, active compounds read low 0.991 | locus YHR142W, strain chs7, active compounds read low 1 | locus YHR200W, strain rpn10, active compounds read low 0.973 | locus YIL066C, strain RNR3, active compounds read low 0.994 | locus YIL073C, strain SPO22, active compounds read low 0.952 | locus YIL125W, strain kgd1, active compounds read low 0.97 | locus YIR030C, strain dcg1, active compounds read low 0.976 | locus YJL092W, strain hpr5, active compounds read low 0.982 | locus YJL095W, strain BCK1 (second series), active compounds read low 0.987 | locus YJL095W, strain BCK1, active compounds read low 0.99 and 0.992 | locus YJL115W, strain asf1, active compounds read low 0.979 | locus YJL129C, strain trk1, active compounds read low 0.973 | locus YJL134W, strain LCB3, active compounds read low 0.985 | locus YJL154C, strain vps35, active compounds read low 0.997 | locus YJL164C, strain tpk1, active compounds read low 1.01 | locus YJL166W, strain qcr8, active compounds read low 0.984 | locus YJL168C, strain set2, active compounds read low 0.974 | locus YJL187C, strain SWE1 (second series), active compounds read low 0.984 | locus YJR043C, strain POL32, active compounds read low 0.976 | locus YJR066W, strain TOR1, active compounds read low 0.934
